Test systems include NCI-H23 lung; NCI-H226 lung; NCI-H322M lung; HOP-62 NSCLC; NCI-H460 lung; HOP-92 NSCLC; NCI-H522 lung; A549/ATCC NSCLC; 786-0 renal; COLO 205 colon; DU-145 prostate; K-562 leukemia; MALME-3M melanoma; MDA-MB-231 breast; RXF 393 renal; SF-268 CNS; SF-295 CNS; SF-539 CNS; UACC-257 melanoma; M14 melanoma.
What all share (assay): NCI-60 one-dose screen, 48 h (100 = growth as untreated, 0 = no growth, -100 = all killed)
Common to all, as to details: 10 µM unless noted

This is part of a sample that, as a whole, favours compounds with a hit. Of some 83,000 tested, about 20% had one in any assay.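 Compound tested at a single concentration for 48 hours in 96-well plates; a percent growth value below 10 was scored as active.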 Values without a mark were called inactive. Activity calls are given as the source filed them.

For the compound `C1=CC2=CC=C3C=CC=C4C(c5nc6c7ccccc7c7ccccc7c6[nH]5)=CC(=C1)C2C34` (stereo not given), the growth in the assay on NCI-H23 lung is 98.1%; in the assay with NCI-H226 lung, 23.8%; with NCI-H322M lung, 90.9%; with HOP-62 NSCLC it was 68.7%; in the assay with NCI-H460 lung, 98.9%; with HOP-92 NSCLC, 72.9%. The growth with NCI-H522 lung was 82.5%; in the assay on A549/ATCC NSCLC it was 89.7%; with 786-0 renal, 98.2%; in the assay on COLO 205 colon it was 120%; in the assay on DU-145 prostate, 105%; in the assay on K-562 leukemia, 90.4%. Besides, the growth with MALME-3M melanoma is 117%; with MDA-MB-231 breast, 76.8%; in the assay on RXF 393 renal, 99.8%; with SF-268 CNS, 85.4%; in the assay on SF-295 CNS, 113%; in the assay on SF-539 CNS, 101%. Also, the values for the growth with UACC-257 melanoma and with M14 melanoma were 105% and 99.3%, respectively.

Take `Cc1cc(C)c(NC(=O)c2sc3nc4c(cc3c2N)CCCCCC4)c(C)c1`: the growth was 81.1% in the assay on NCI-H23 lung; 75.6% with NCI-H226 lung; 99.7% in the assay on NCI-H322M lung; 45.6% in the assay with HOP-62 NSCLC; 46.2% with NCI-H460 lung; 51.3% with HOP-92 NSCLC. For the same compound, the growth was 4.69% (active) in the assay on NCI-H522 lung; 53.2% in the assay on A549/ATCC NSCLC; 48.7% in the assay on 786-0 renal; 81.5% in the assay on COLO 205 colon; 66.4% in the assay on DU-145 prostate; 16.8% in the assay on K-562 leukemia. In addition, the growth with MALME-3M melanoma was 57.4%; in the assay on MDA-MB-231 breast, 88.2%; in the assay on RXF 393 renal it was 65.8%; in the assay with SF-268 CNS, 59.4%; with SF-295 CNS it was 38.1%; in the assay on SF-539 CNS, 60%. Further, the growth is 62.8% in the assay with UACC-257 melanoma and 27% with M14 melanoma.

`C=C1C(=O)O[C@H]2[C@H]1CC/C(COC(=O)n1ccnc1)=C\CC[C@@]1(C)O[C@@H]21`: the growth was 91.1% with NCI-H23 lung; 92.4% in the assay with NCI-H226 lung; 113% with NCI-H322M lung; 92.5% in the assay on HOP-62 NSCLC; 104% in the assay with NCI-H460 lung; 94.4% in the assay with HOP-92 NSCLC. Moreover, the growth in the assay on NCI-H522 lung was 31.9%; in the assay with A549/ATCC NSCLC, 93%; with 786-0 renal, 102%; in the assay with COLO 205 colon, 64.6%; in the assay with DU-145 prostate, 96.8%; in the assay on K-562 leukemia it was 86.7%. Further, the growth in the assay on MALME-3M melanoma was 90.8%; with MDA-MB-231 breast it was 95.9%; in the assay on RXF 393 renal it was 102%; in the assay with SF-268 CNS, 110%; in the assay with SF-295 CNS it was 100%; with SF-539 CNS it was 102%. Moreover, the figures for the growth in the assay on UACC-257 melanoma and in the assay with M14 melanoma were 90.7% and 84.3%, respectively.

As for `COC1=CC=CC2(OC)C3(O)CCCc4cccc(c43)N3C(=O)COC132` (stereo not given), the growth is 96.1% in the assay on NCI-H23 lung; 103% in the assay on NCI-H226 lung; 101% with NCI-H322M lung; 102% in the assay with HOP-62 NSCLC; 105% with NCI-H460 lung; 89.9% with HOP-92 NSCLC. Moreover, the growth in the assay on NCI-H522 lung is 78.8%; in the assay with A549/ATCC NSCLC, 90.8%; with 786-0 renal, 102%; in the assay on COLO 205 colon, 107%; in the assay on DU-145 prostate, 106%; in the assay with K-562 leukemia it was 92.5%. Further, the growth with MALME-3M melanoma is 92.9%; in the assay on MDA-MB-231 breast, 98.5%; in the assay on RXF 393 renal, 104%; in the assay on SF-268 CNS it was 98.4%; in the assay with SF-295 CNS, 106%; in the assay with SF-539 CNS it was 98%. The growth in the assay on UACC-257 melanoma is 101%; in the assay on M14 melanoma, 99.1%.

As to `COc1ccc(-n2cc(-c3ccc(Cl)c(Cl)c3)[nH]c2=O)cc1OC`, the growth with NCI-H23 lung is 94.8%; in the assay with NCI-H226 lung, 97.5%; in the assay with NCI-H322M lung, 75.9%; in the assay with HOP-62 NSCLC it was 97.3%; in the assay on NCI-H460 lung, 107%; with HOP-92 NSCLC, 75%. The growth is 85.2% in the assay with NCI-H522 lung; 89.6% in the assay with A549/ATCC NSCLC; 59.5% with 786-0 renal; 109% in the assay on COLO 205 colon; 98.3% in the assay on DU-145 prostate; 80.2% in the assay on K-562 leukemia. The growth in the assay on MALME-3M melanoma is 80.1%; in the assay on MDA-MB-231 breast, 85.1%; with RXF 393 renal, 108%; with SF-268 CNS, 109%; in the assay on SF-295 CNS, 101%; in the assay with SF-539 CNS it was 102%. The growth with UACC-257 melanoma is 85.7%; in the assay on M14 melanoma it was 104%.

As for `O=C1Nc2ccc(Cl)cc2/C1=N/c1nc(-c2ccc(Cl)cc2)cs1`, the growth in the assay on NCI-H23 lung is 7.9% (active); with NCI-H226 lung it was 36.9%; in the assay on NCI-H322M lung, 48.9%; with HOP-62 NSCLC, -5.13% (active); in the assay on NCI-H460 lung it was -10.2% (active); in the assay on HOP-92 NSCLC it was -13.1% (active). Besides, the growth was -12.8% (active) with NCI-H522 lung; 7.91% (active) in the assay on A549/ATCC NSCLC; -16.2% (active) with 786-0 renal; -51.6% (active) in the assay on COLO 205 colon; 26.2% in the assay on DU-145 prostate; 5.94% (active) in the assay on K-562 leukemia. Besides, the growth was 22.2% in the assay with MALME-3M melanoma; -22.8% (active) in the assay with MDA-MB-231 breast; -19.7% (active) in the assay with RXF 393 renal; 21.6% in the assay with SF-268 CNS; 14.3% in the assay on SF-295 CNS; -6.26% (active) in the assay with SF-539 CNS. Also, the figures for the growth with UACC-257 melanoma and in the assay on M14 melanoma were -2.07% (active) and 1.32% (active), respectively.

On to `Nc1c(C(=O)Nc2ccccc2Cl)sc2nc3c(cc12)CN(Cc1ccccc1)CC3`, for which the growth in the assay on NCI-H23 lung was 103%; with NCI-H226 lung it was 91.5%; with NCI-H322M lung, 92.4%; with HOP-62 NSCLC it was 104%; in the assay on NCI-H460 lung, 93.4%; in the assay with HOP-92 NSCLC, 109%. Further, the growth was 88.2% with NCI-H522 lung; 112% in the assay on A549/ATCC NSCLC; 99% with 786-0 renal; 95.5% in the assay with COLO 205 colon; 94% in the assay on DU-145 prostate; 99% in the assay with K-562 leukemia. For the same compound, the growth is 75.5% with MALME-3M melanoma; 105% in the assay with MDA-MB-231 breast; 110% with RXF 393 renal; 81.5% in the assay with SF-268 CNS; 100% with SF-295 CNS; 102% in the assay on SF-539 CNS. Besides, the growth with UACC-257 melanoma is 128%; with M14 melanoma, 107%.

Source of the values: PubChem BioAssay (NCI).
